The results in this text go back to PMC12820563, “FoxP3 forms a head-to-head dimer in vivo and stabilizes its multimerization on adjacent microsatellites”.

Over roughly 16,000 sequences, “rpm ratio (pull-down/input)” has its median near 0.5; the highest 2% begin near 5.5. This is one part of a sample in which the highest values are shown more often than they occur.

This experiment has as its target T1, MBP-FoxP3dN (Mus musculus, UniProt Q99JB6 188-423).
T1 sequence: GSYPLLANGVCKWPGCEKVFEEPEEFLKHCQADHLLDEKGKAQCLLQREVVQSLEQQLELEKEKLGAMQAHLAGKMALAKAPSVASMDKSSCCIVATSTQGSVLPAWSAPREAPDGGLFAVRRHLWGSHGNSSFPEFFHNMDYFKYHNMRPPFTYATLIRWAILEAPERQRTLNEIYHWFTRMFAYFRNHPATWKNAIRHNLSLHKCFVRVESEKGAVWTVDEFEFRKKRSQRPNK
Put plainly: PD-seq (MBP pull-down with sequencing); 20 mM Tris-HCl pH 7.5, 100 mM NaCl, 1.5 mM MgCl2, 0.4 uM protein, 0.1 uM dsDNA library, 30 min, room temperature, amylose pull-down; high values mean tight binding. The settings on record: protein: recombinant; tags: His6-MBP; chain copies: 2; dsDNA, one strand shown. Summed up: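 The N-terminus-lacking fragment of mouse FoxP3 or FoxP1 carried a His6-MBP tag and was expressed in E. coli. At 0.4 µM it was incubated with 0.1 µM Klenow-filled degenerate double-stranded DNA library for 30 min at room temperature in Tris pH 7.5 buffer with NaCl and MgCl2, and complexes were caught on amylose resin, washed three times, released with proteinase K, PCR-barcoded and Illumina-sequenced. Binding is reads-per-million enrichment of pull-down over input with replicates pooled.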
As for “GATGATTGTTCTCCCAGCTGATGAATTTAAGGATTCGAGTAAACAAATTTTCCTAATCTTTCTGTTCAAGCGCCATCTAC”, the binding signal is 0.302 RPM ratio (pull-down/input).

On to “GATGATTGTTCTCCCAGCTGATGAATTATGTTTCTCGAGTAAACAAATTTTCCTAATCTTTCTGTTCAAGCGCCATCTAC”, for which the binding signal was 4.18 RPM ratio (pull-down/input). As for “GATGATTGTTCTCCCAGCTGATGAATTGTAGCATTCGAGTAAACAAATTTTCCTAATCTTTCTGTTCAAGCGCCATCTAC”, the binding signal was 5.76 RPM ratio (pull-down/input).

Consider “GATGATTGTTCTCCCAGCTGATGAATTGGGACTGTCGAGTAAACAAATTTTCCTAATCTTTCTGTTCAAGCGCCATCTAC”, for which the binding signal was 0.673 RPM ratio (pull-down/input). Take “GATGATTGTTCTCCCAGCTGATGAATTATCAGGCTCGAGTAAACAAATTTTCCTAATCTTTCTGTTCAAGCGCCATCTAC”: the binding signal was 0.299 RPM ratio (pull-down/input). In the case of “GATGATTGTTCTCCCAGCTGATGAATTACTGAATTCGAGTAAACAAATTTTCCTAATCTTTCTGTTCAAGCGCCATCTAC”, the binding signal is 0.586 RPM ratio (pull-down/input). For “GATGATTGTTCTCCCAGCTGATGAATTTTACGCGTCGAGTAAACAAATTTTCCTAATCTTTCTGTTCAAGCGCCATCTAC”, the binding signal is 0.624 RPM ratio (pull-down/input). For “GATGATTGTTCTCCCAGCTGATGAATTCCCACTCTCGAGTAAACAAATTTTCCTAATCTTTCTGTTCAAGCGCCATCTAC”, the binding signal is 0.323 RPM ratio (pull-down/input). For the sequence “GATGATTGTTCTCCCAGCTGATGAATTTGCTGACTCGAGTAAACAAATTTTCCTAATCTTTCTGTTCAAGCGCCATCTAC”, the binding signal was 5.1 RPM ratio (pull-down/input). With “GATGATTGTTCTCCCAGCTGATGAATTCCGCAACTCGAGTAAACAAATTTTCCTAATCTTTCTGTTCAAGCGCCATCTAC”, the binding signal was 6.11 RPM ratio (pull-down/input). As for “GATGATTGTTCTCCCAGCTGATGAATTAGCTTCTTCGAGTAAACAAATTTTCCTAATCTTTCTGTTCAAGCGCCATCTAC”, the binding signal is 0.901 RPM ratio (pull-down/input). With “GATGATTGTTCTCCCAGCTGATGAATTACGCAACTCGAGTAAACAAATTTTCCTAATCTTTCTGTTCAAGCGCCATCTAC” the figure was 6.03 RPM ratio (pull-down/input); with “GATGATTGTTCTCCCAGCTGATGAATTCATTGAATCGAGTAAACAAATTTTCCTAATCTTTCTGTTCAAGCGCCATCTAC”, 0.267 RPM ratio (pull-down/input); with “GATGATTGTTCTCCCAGCTGATGAATTAAATGCATCGAGTAAACAAATTTTCCTAATCTTTCTGTTCAAGCGCCATCTAC”, 2.36 RPM ratio (pull-down/input). Consider “GATGATTGTTCTCCCAGCTGATGAATTCGGCCATTCGAGTAAACAAATTTTCCTAATCTTTCTGTTCAAGCGCCATCTAC”, for which the binding signal is 3.92 RPM ratio (pull-down/input).

As to “GATGATTGTTCTCCCAGCTGATGAATTACGCATCTCGAGTAAACAAATTTTCCTAATCTTTCTGTTCAAGCGCCATCTAC”, the binding signal was 7.33 RPM ratio (pull-down/input). “GATGATTGTTCTCCCAGCTGATGAATTATGCGCGTCGAGTAAACAAATTTTCCTAATCTTTCTGTTCAAGCGCCATCTAC”: the binding signal was 3.33 RPM ratio (pull-down/input). With “GATGATTGTTCTCCCAGCTGATGAATTATTTTATTCGAGTAAACAAATTTTCCTAATCTTTCTGTTCAAGCGCCATCTAC” the figure was 0.489 RPM ratio (pull-down/input); with “GATGATTGTTCTCCCAGCTGATGAATTAATCTTGTCGAGTAAACAAATTTTCCTAATCTTTCTGTTCAAGCGCCATCTAC”, 0.322 RPM ratio (pull-down/input). Consider “GATGATTGTTCTCCCAGCTGATGAATTTGTGCGCTCGAGTAAACAAATTTTCCTAATCTTTCTGTTCAAGCGCCATCTAC”, for which the binding signal is 1.87 RPM ratio (pull-down/input). With “GATGATTGTTCTCCCAGCTGATGAATTTGCCATGTCGAGTAAACAAATTTTCCTAATCTTTCTGTTCAAGCGCCATCTAC” the figure was 1.45 RPM ratio (pull-down/input). With “GATGATTGTTCTCCCAGCTGATGAATTACTTAACTCGAGTAAACAAATTTTCCTAATCTTTCTGTTCAAGCGCCATCTAC” the figure was 0.277 RPM ratio (pull-down/input).
